Test results taken from PubChem BioAssay (NCI).
This is part of a sample that, as a whole, favours compounds with a hit. Of some 83,000 tested, about 20% had one in any assay.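 Plates (96-well) were seeded with cells, treated with compound at one concentration, and incubated for 48 hours before percent growth was determined.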 Values without a mark were called inactive. Active and inactive are the calls of the source. The calls were made as follows: active = growth percent below 10; inactive = the rest.

Tested on: NCI/ADR-RES ovarian
Assay: NCI-60 one-dose screen, 48 h (100 = growth as untreated, 0 = no growth, -100 = all killed)
Conditions: 10 µM unless noted

| Compound | growth |
| --- | --- |
| CN1CCN(CCCOc2cccc3nc(Nc4ccc(Cl)c(C(F)(F)F)c4)ccc23)CC1 | -0.603% (active) |
| Nc1c2c(c(O)c3c1=C(CO)C=N3)=NCCS2 | -24.8% (active) |
| Cc1cc(O)c2c(c1)C1OC(=O)CCCCCN1C1=C2C(=O)c2cccc(OC3CC(O)C(O)C(C)O3)c2C1=O (configuration not stated) | 91% |
| CC1(C=O)NC(=O)NC1=O (configuration not stated) | 107% |
| COc1ccc(Nc2ncccc2NC(=O)c2cn(Cc3cccc(Oc4ccccc4)c3)nn2)cc1 | 76.6% |
| OCCNC(=S)Nc1ccc(-c2nc(N3C[C@H]4CC[C@@H](C3)O4)c3cccn3n2)cc1 | 3.87% (active) |
| O=C(c1ccccc1)C(c1ccccc1)N1CCOCC1 (configuration not stated) | 98.6% |
| NN1C(=O)CSC1=S | 114% |
| CC12O[C@H](C[C@@H](OC(=O)CCC(=O)O)[C@H]1O)n1c3ccccc3c3c4c(c5c6ccccc6n2c5c31)C(=O)NC4=O | 58.7% |
| C=C1[C@@H](O)C[C@H]2C(C)(C)C[C@H](Cl)C[C@]2(C)[C@H]1C[C@H](O)[C@H]1CC(=O)NC1=O | -2.98% (active) |
| COC(=O)[C@H](Cc1ccccc1)NC(=O)[C@@H](OC)[C@@H]1Cc2cc3cc(OC4CC(OC5CC(O)C(O)C(C)O5)C(O)C(C)O4)c(C)c(O)c3c(O)c2C(=O)[C@H]1OC1CC(OC2CC(OC3CC(C)(O)C(O)C(C)O3)C(O)C(C)O2)C(O)C(C)O1 (some centres not stated) | 51.6% |
| CCOC(=O)C1=C(C)N=C2Sc3cccc(OC)c3N2[C@H]1c1ccccn1 | 96.4% |
| CNC(=O)c1cc(Oc2cccc3nc(Nc4ccc(Oc5ccccc5)cc4)ccc23)ccn1 | 72.6% |
| COc1ccc(-c2nc(N)ncc2Oc2ccccc2OC)c(O)c1 | 17.9% |
| CSc1nc2ncncc2[nH]1 | 106% |
| Nc1c2c(c(O)c3c1=C(CO)C=N3)=NCCS2=O (configuration not stated) | 0.866% (active) |
| CC(C)=CCc1cc2c(cc1O)C1=C(C(=O)C3=C(NCCS3(=O)=O)C1=O)C(C=C(C)C)O2 (configuration not stated) | 86.6% |
| CC/C=C\C[C@H]1C/C=C2/C(=O)C=C[C@@H]2C/C=C\CCCC(=O)O1 | -1.72% (active) |

Tested on: T-47D breast
Assay: as above
Conditions: 10 µM unless noted

| Compound | growth |
| --- | --- |
| CO/C=C/C(=O)c1cc2cnc3c(=N)cc(NC(=O)C(C)C)c([nH]1)c23 | -53.1% (active) |
| Cc1cc2c(-c3nc4ccccn4c3Nc3cccc4ccccc34)c(O)c(O)cc2c(O)c1-c1c(C)cc2c(-c3nc4ccccn4c3Nc3cccc4ccccc34)c(O)c(O)cc2c1O | 15.5% |
| Cc1cc(N2CCOCC2)nc(N(CCNc2ccnc3cc(Cl)ccc23)Cc2cccs2)n1 | -29.6% (active) |
| CCCCCCCC(=O)SCC/C=C/[C@@H]1CC(=O)NCc2cc(ccn2)C2=N[C@@](C)(CS2)C(=O)N[C@@H](C(C)C)C(=O)O1 | -6.31% (active) |
| Cc1sc2c(c1C)c(=O)nc1c(-c3nc4ccccc4s3)n[nH]n12 | 85.2% |
| CC(C)(C)CC(C)(C)Nc1c(-c2c(O)c3ccccc3oc2=O)nc2c(Cl)cc(C(F)(F)F)cn12 | 95.3% |
| CCOc1cccc(/C=N/NC(=O)c2ccccc2Nc2ccnc(C(F)(F)F)c2)c1O | 16.5% |
| Cc1cc2c(-c3nc4ccccn4c3NC3CCCCC3)c(O)c(O)cc2c(O)c1-c1c(C)cc2c(-c3nc4ccccn4c3NC3CCCCC3)c(O)c(O)cc2c1O | 11.9% |
| C=CCC(=O)N[C@H](/C=C/C(=O)O)Cc1ccc(-c2cc(Cl)cc(Cl)c2)cc1 | 81% |
| CN1CCN(c2nc(NCCNc3ccnc4cc(Cl)ccc34)c3ccccc3n2)CC1 | 0.35% (active) |
| C[C@@H](C[C@H](CCO)c1cc(C(F)(F)F)cc(C(F)(F)F)c1)c1ccc2ccccc2c1 | 55.2% |
| C=C1C(=O)O[C@H]2[C@H]1CC/C(Cn1cc(-c3cc(C)c(C)cc3C)nn1)=C\CC[C@@]1(C)O[C@@H]21 | -46.8% (active) |
| COc1ccc2c(CCCc3ccc(Cl)cc3Cl)c3[n+](cc2c1OC)CCc1cc2c(cc1-3)OCO2 | 3.35% (active) |
| CCN1CCN(c2cc(C)nc(N(CCCNc3ccnc4cc(Cl)ccc34)Cc3ccc4c(c3)OCO4)n2)CC1 | -51.8% (active) |
| O=C1CC(c2ccc(Cl)cc2)c2ncn(-c3cccc(Cl)c3)c2N1 (configuration not stated) | 68.7% |
| Cc1ccccc1Nc1nc2nonc2nc1Nc1cccc(C)c1C | 16.2% |
| Fc1ccc(NCc2cn(-c3ccccc3)nc2-c2ccc(OCc3ccccc3)cc2)cc1Cl | 79.8% |
| CCCCCCCC(=O)SCC/C=C/[C@@H]1CC(=O)NCc2cccc(n2)C2=N[C@@](C)(CS2)C(=O)N[C@@H](C(C)C)C(=O)O1 | -14.1% (active) |
| COC(=O)C1CCc2sc3ncnc(Nc4cn[nH]c4C(=O)Nc4ccc(CN5CCN(C)CC5)cc4)c3c21 (configuration not stated) | 17.8% |
| C=CC(=O)N(C)[C@H]1C[C@H]2OC(C)(C1OC)n1c3ccccc3c3c4c(c5c6ccccc6n2c5c31)C(=O)NC4 (some centres not stated) | 16.5% |

| Compound | growth |
| --- | --- |
| Cc1cc(N(CCNc2ccnc3cc(Cl)ccc23)Cc2ccc3c(c2)OCO3)nc(N2CCN(C)CC2)n1 | -36.9% (active) |
| CN1CCN(CCCOc2cccc3nc(Nc4ccc(Cl)c(C(F)(F)F)c4)ccc23)CC1 | 16.4% |
| Nc1c2c(c(O)c3c1=C(CO)C=N3)=NCCS2 | -42.5% (active) |
| Cc1cc(O)c2c(c1)C1OC(=O)CCCCCN1C1=C2C(=O)c2cccc(OC3CC(O)C(O)C(C)O3)c2C1=O (configuration not stated) | 85.6% |
| CC1(C=O)NC(=O)NC1=O (configuration not stated) | 95.2% |
| COc1ccc(Nc2ncccc2NC(=O)c2cn(Cc3cccc(Oc4ccccc4)c3)nn2)cc1 | 79.1% |
| OCCNC(=S)Nc1ccc(-c2nc(N3C[C@H]4CC[C@@H](C3)O4)c3cccn3n2)cc1 | -22.5% (active) |
| O=C(c1ccccc1)C(c1ccccc1)N1CCOCC1 (configuration not stated) | 98.8% |
| NN1C(=O)CSC1=S | 104% |
| CC12O[C@H](C[C@@H](OC(=O)CCC(=O)O)[C@H]1O)n1c3ccccc3c3c4c(c5c6ccccc6n2c5c31)C(=O)NC4=O | 35.8% |
| C=C1[C@@H](O)C[C@H]2C(C)(C)C[C@H](Cl)C[C@]2(C)[C@H]1C[C@H](O)[C@H]1CC(=O)NC1=O | -20.3% (active) |
| COC(=O)[C@H](Cc1ccccc1)NC(=O)[C@@H](OC)[C@@H]1Cc2cc3cc(OC4CC(OC5CC(O)C(O)C(C)O5)C(O)C(C)O4)c(C)c(O)c3c(O)c2C(=O)[C@H]1OC1CC(OC2CC(OC3CC(C)(O)C(O)C(C)O3)C(O)C(C)O2)C(O)C(C)O1 (some centres not stated) | 2.51% (active) |
| CCOC(=O)C1=C(C)N=C2Sc3cccc(OC)c3N2[C@H]1c1ccccn1 | 96.5% |
| CNC(=O)c1cc(Oc2cccc3nc(Nc4ccc(Oc5ccccc5)cc4)ccc23)ccn1 | 43.3% |
| COc1ccc(-c2nc(N)ncc2Oc2ccccc2OC)c(O)c1 | 35.5% |
| CSc1nc2ncncc2[nH]1 | 93.8% |
| Nc1c2c(c(O)c3c1=C(CO)C=N3)=NCCS2=O (configuration not stated) | -42.6% (active) |
| CC(C)=CCc1cc2c(cc1O)C1=C(C(=O)C3=C(NCCS3(=O)=O)C1=O)C(C=C(C)C)O2 (configuration not stated) | 10.1% |
| CC/C=C\C[C@H]1C/C=C2/C(=O)C=C[C@@H]2C/C=C\CCCC(=O)O1 | 39.7% |
